Test [1] can be described thus: S16 Schwann cell viability assay (CellTiter-Glo assay) (AID 624031).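 Note: native untransfected S16 rat Schwann cells; nearly all actives have a fitted effect of over 70% in size.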 Put shortly: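 Following overnight culture in 10% FBS DMEM, parental S16 rat Schwann cells are dosed for 24 h at 37 °C. Viability is read as CellTiter-Glo luminescence and expressed as % activity relative to DMSO (0%) and no-cell wells.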
In general terms: ATP-based viability assays read luminescence as a measure of living cells.

The subject of the next test is AA1029. Description: qHTS profiling for inhibitors of Plasmodium falciparum proliferation (AID 504749). Note: nearly all actives have a fitted effect of over 60% in size. Note: potency is the fitted concentration of half-maximal effect. The settings on record: P. falciparum in erythrocytes, SYBR Green DNA, 72 h; series mostly up to 12.8 µM. The procedure, abridged:
(§1)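 Three-day growth assay of blood-stage parasites in erythrocytes (0.3% parasitemia, 2.5% hematocrit) at 37 C, 5% CO2, quantified by SYBR Green DNA staining after overnight detergent lysis.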
For orientation: Quantitative high-throughput screening tests each substance at several concentrations.

The test system of a further test is ATS189. Described as above. The settings on record: P. falciparum in erythrocytes, SYBR Green DNA, 72 h; series mostly up to 12.8 µM. Put shortly: as §1
A further test has as its system CP191. The description is as above. The settings on record: P. falciparum in erythrocytes, SYBR Green DNA, 72 h; series mostly up to 12.8 µM. Put shortly:
as §1

Another test has as its system CP192. The description is as above. As to conditions: P. falciparum in erythrocytes, SYBR Green DNA, 72 h; series mostly up to 12.8 µM. Put shortly:
as §1

The test system of another test is CP215. Described as above. As to conditions: P. falciparum in erythrocytes, SYBR Green DNA, 72 h; series mostly up to 12.8 µM. The procedure, abridged: as §1
Another test concerns CP217. The description is as above. The settings on record: P. falciparum in erythrocytes, SYBR Green DNA, 72 h; series mostly up to 12.8 µM. The procedure, abridged:
as §1

The test system of the next test is CP247. Described as above. The settings on record: P. falciparum in erythrocytes, SYBR Green DNA, 72 h; series mostly up to 12.8 µM. The procedure, abridged: as §1
In the next test the test system is CP250. Described as above. The settings on record: P. falciparum in erythrocytes, SYBR Green DNA, 72 h; series mostly up to 12.8 µM. The procedure, abridged: as §1
In a further test the test system is CP260. Described as above. As to conditions: P. falciparum in erythrocytes, SYBR Green DNA, 72 h; series mostly up to 12.8 µM. Put shortly:
as §1

The next test has as its system CP265. Described as above. As to conditions: P. falciparum in erythrocytes, SYBR Green DNA, 72 h; series mostly up to 12.8 µM. Put shortly:
as §1

The next test relates to CP335. The description is as above. As to conditions: P. falciparum in erythrocytes, SYBR Green DNA, 72 h; series mostly up to 12.8 µM. Put shortly: as §1
For the next test, the system named is DFO2036. Described as above. As to conditions: P. falciparum in erythrocytes, SYBR Green DNA, 72 h; series mostly up to 12.8 µM. The procedure, abridged: as §1
A further test concerns DIV17. Described as above. As to conditions: P. falciparum in erythrocytes, SYBR Green DNA, 72 h; series mostly up to 12.8 µM. Put shortly:
as §1

In another test the test system is Dd2. The description is as above. As to conditions: P. falciparum in erythrocytes, SYBR Green DNA, 72 h; series mostly up to 12.8 µM. The procedure, abridged: as §1
The test system of a further test is ICS. Described as above. The settings on record: P. falciparum in erythrocytes, SYBR Green DNA, 72 h; series mostly up to 12.8 µM. Put shortly: as §1
A further test relates to P93_24. The description is as above. As to conditions: P. falciparum in erythrocytes, SYBR Green DNA, 72 h; series mostly up to 12.8 µM. The procedure, abridged:
as §1

Another test relates to P94_40. The description is as above. As to conditions: P. falciparum in erythrocytes, SYBR Green DNA, 72 h; series mostly up to 12.8 µM. The procedure, abridged: as §1
The next test concerns TAB113. Described as above. The settings on record: P. falciparum in erythrocytes, SYBR Green DNA, 72 h; series mostly up to 12.8 µM. The procedure, abridged:
as §1

The next test relates to W2. The description is as above. As to conditions: P. falciparum in erythrocytes, SYBR Green DNA, 72 h; series mostly up to 12.8 µM. The procedure, abridged:
as §1

Inconclusive results are not listed. Activity calls are given as the source filed them. Calls come from the whole dose curve; as a rule, active = well fitted curve in the direction sought with a large enough effect; inconclusive = small, poorly fitted or top-dose-only effect, or another doubt; inactive = no such curve, though single readings can be large; an effect the other way counts as inactive or inconclusive.

Outcome and Potency data for ten compounds are collected here from PubChem BioAssay (NCATS).

Turning to `CN(C)CCc1c[nH]c2ccc(CC3COC(=O)N3)cc12` (stereo unspecified), the result in test [1] was inactive. The Potency result in the test on AA1029, with ATS189, with CP191, in the test with CP192, in the test with CP215 and in the test with CP217 was “inactive” in each case. Further, the Potency result in the test on CP247, in the test on CP250, with CP260, with CP265, with CP335 and in the test on DFO2036 was “inactive” throughout. The Potency result in the test with DIV17, with Dd2, with ICS, in the test with P93_24, with P94_40 and in the test with TAB113 was “inactive” throughout. The Potency result with W2 is “inactive”.
As for `CC(=O)N[C@@H]1C(O)OC(CO)C(O)C1O` (stereo partly specified), the compound was classed as inactive in [1]. Also, the Potency entry with AA1029, with ATS189, in the test on CP191, with CP192, with CP215 and in the test on CP217 was “inactive” throughout. Further, the Potency result with CP247, in the test on CP250, in the test on CP260, with CP265, in the test on CP335 and in the test with DFO2036 was “inactive” throughout. The Potency entry with DIV17, in the test with ICS, in the test on P93_24, in the test with P94_40, with TAB113 and with W2 was “inactive” each time.
With `C[C@]12CCC(=O)C=C1CCC1C2C(=O)C[C@]2(C)C1CC[C@]2(O)C(=O)CO` (stereo partly specified), the call in test [1] was inactive. Besides, the Potency entry in the test with AA1029, in the test on ATS189, in the test with CP191, in the test on CP192, with CP215 and with CP217 was “inactive” each time. Also, the Potency result in the test with CP247, in the test on CP250, in the test with CP260, with CP265, with CP335 and with DFO2036 was “inactive” throughout. The Potency result with DIV17, with Dd2, in the test on ICS, with P93_24, in the test with P94_40 and with TAB113 was “inactive” each time. Further, the Potency result in the test with W2 is “inactive”.
With `CN1CC(=O)N=C1N`, the Potency result with AA1029, in the test on ATS189, in the test with CP191, with CP192, in the test on CP215 and in the test with CP217 was “inactive” each time. Further, the Potency result in the test on CP247, in the test with CP250, in the test with CP260, in the test on CP265, with CP335 and with DFO2036 was “inactive” each time. In addition, the Potency result in the test with DIV17, in the test with Dd2, in the test with ICS, with P93_24, in the test with P94_40 and in the test with TAB113 was “inactive” throughout. Further, the Potency result in the test with W2 is “inactive”.
With `O=C1OC(CO)C(O)C(O)C1O` (stereo unspecified), the result in [1] was inactive. The Potency entry in the test on AA1029, in the test on ATS189, in the test with CP191, with CP192, in the test on CP215 and in the test on CP217 was “inactive” in each case. For the same compound, the Potency result in the test with CP247, in the test with CP250, in the test on CP260, in the test with CP265, in the test with CP335 and in the test with DFO2036 was “inactive” each time. The Potency entry in the test on DIV17, with Dd2, in the test with ICS, in the test on P94_40, in the test on TAB113 and in the test on W2 was “inactive” in each case.
Consider `CCC(CCC(C)C1CCC2C3CC=C4CC(O)CC[C@@]4(C)C3CC[C@@]12C)C(C)C` (stereo partly specified), for which, in test [1], the outcome was inactive. For the same compound, the Potency entry in the test with AA1029, in the test on ATS189, in the test on CP191, with CP192, with CP215 and in the test on CP217 was “inactive” in each case. Moreover, the Potency entry in the test on CP247, in the test on CP250, in the test on CP260, in the test on CP265, with CP335 and in the test with DFO2036 was “inactive” in each case. For the same compound, the Potency result with DIV17, with Dd2, in the test on ICS, in the test with P93_24, in the test on P94_40 and in the test on TAB113 was “inactive” in each case. Besides, in the test on W2, the Potency result is “inactive”.
As to `CCC(C)C(=O)OC1CCC=C2C=CC(C)C(CCC3CC(O)CC(=O)O3)[C@@H]21` (stereo partly specified), the compound was classed as inactive in test [1]. In addition, the Potency entry in the test on AA1029, in the test with ATS189, in the test with CP191, in the test on CP192, with CP215 and in the test with CP217 was “inactive” each time. Moreover, the Potency result in the test with CP247, with CP250, with CP260, with CP265, with CP335 and with DFO2036 was “inactive” each time. Further, the Potency entry with DIV17, with ICS, in the test with P93_24, in the test on P94_40 and with W2 was “inactive” in each case.
On to `CN(C)CCCOC1C(C(O)CO)OC2OC(C)(C)O[C@@H]21` (stereo partly specified), for which the Potency entry in the test on AA1029, with ATS189, in the test with CP191, in the test on CP192, in the test with CP215 and with CP217 was “inactive” in each case. Further, the Potency result with CP247, with CP250, in the test on CP265, with CP335, in the test with DFO2036 and in the test on DIV17 was “inactive” in each case. Also, the Potency result in the test on Dd2, with ICS, in the test with P93_24, in the test on P94_40, with TAB113 and in the test with W2 was “inactive” throughout.
As for `COc1ccc(-c2cc(=O)c3c(O)cc(O[C@H]4OC(COC5OC(C)C(O)C(O)[C@H]5O)C(O)C(O)C4O)cc3o2)cc1O` (stereo partly specified), the result in [1] was inactive. The Potency result in the test with AA1029, in the test with ATS189, in the test with CP191, with CP192, in the test on CP215 and in the test with CP217 was “inactive” throughout. The Potency result in the test on CP247, in the test on CP250, with CP260, in the test on CP265, in the test with CP335 and with DFO2036 was “inactive” each time. Moreover, the Potency result in the test with DIV17, in the test with Dd2, in the test with ICS, with P93_24, in the test with P94_40 and in the test on TAB113 was “inactive” throughout.
As to `C=Cc1c(C)/c2[n-]/c1=C\c1[n-]c(c(CC)c1C)/C=c1\[n-]c3c(c1C)C(=O)C(C(=O)[O-])C=3c1[n-]c(c(C)c1CCC(=O)[O-])\C=2.[Cu].[Na+].[Na+]` (stereo unspecified), the compound was classed as inactive in [1]. Moreover, the Potency result with CP265 and in the test on DFO2036 was “inactive” each time. In addition, the Potency in the test with W2 was 12 µM (active).
